Reference: the supplement of paper PMC8728848
The sample as a whole holds a higher share of the strongest signals than the screen did.

How the values were obtained:
Experiment in all cases: glycan array binding signal (z-score within array); higher = stronger binding
Details in all cases: glycan notation: IUPAC condensed, linker removed
[1] = target: Fuc(a1-2)Gal(b1-3)GlcNAc(b1-3)[Neu5Ac(a2-6)Gal(b1-4)GlcNAc(b1-6)]Gal(b1-4)Glc
Method in brief: (§1)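 The binding signal is a Z-score computed within each array. Data were drawn from 3228 arrays in the Consortium for Functional Glycomics database, restricted to those with a known protein sequence. Scores were averaged over arrays of the same protein sequence at different concentrations or buffers, and over linkers, and negative values can be taken as non-binding.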

[2] = target: Fuc(a1-3)[Gal(b1-4)]GlcNAc(b1-6)GalNAc
Method in brief: as §1

Gal(a1-2)Gal = target: Gal(a1-2)Gal
Method in brief: as §1

[3] = target: Gal(a1-3)Gal(b1-3)GlcNAc(b1-6)GalNAc
Method in brief: as §1

[4] = target: Gal(a1-3)Gal(b1-3)[Fuc(a1-4)]GlcNAc(b1-2)Man(a1-3)[Gal(a1-3)Gal(b1-3)[Fuc(a1-4)]GlcNAc(b1-2)Man(a1-6)]Man(b1-4)GlcNAc(b1-4)GlcNAc
Method in brief: as §1

[5] = target: Gal(a1-3)[Gal(a1-4)]Gal(b1-4)GlcNAc
Method in brief: as §1

Gal(a1-4)Gal(b1-4)Glc = target: Gal(a1-4)Gal(b1-4)Glc
Method in brief: as §1

[6] = target: Gal(b1-3)GlcNAc(b1-2)Man(a1-3)[GlcNAc(b1-4)][Gal(b1-3)GlcNAc(b1-2)Man(a1-6)]Man(b1-4)GlcNAc(b1-4)GlcNAc
Method in brief: as §1

Gal(b1-3)GlcNAc6S = target: Gal(b1-3)GlcNAc6S
Method in brief: as §1

[7] = target: Gal(b1-4)GlcNAc(b1-3)Gal(b1-4)GlcNAc(b1-2)[Gal(b1-4)GlcNAc(b1-3)Gal(b1-4)GlcNAc(b1-6)]Man(a1-6)[Gal(b1-4)GlcNAc(b1-3)Gal(b1-4)GlcNAc(b1-2)Man(a1-3)]Man(b1-4)GlcNAc(b1-4)[Fuc(a1-6)]GlcNAc
Method in brief: as §1

[8] = target: Gal(b1-4)GlcNAc(b1-3)Gal(b1-4)GlcNAc(b1-3)Gal(b1-4)GlcNAc(b1-2)[Gal(b1-4)GlcNAc(b1-3)Gal(b1-4)GlcNAc(b1-3)Gal(b1-4)GlcNAc(b1-6)]Man(a1-6)[Gal(b1-4)GlcNAc(b1-3)Gal(b1-4)GlcNAc(b1-3)Gal(b1-4)GlcNAc(b1-2)Man(a1-3)]Man(b1-4)GlcNAc(b1-4)[Fuc(a1-6)]GlcNAc
Method in brief: as §1

[9] = target: Gal(b1-4)GlcNAc(b1-3)Gal(b1-4)GlcNAc(b1-3)Gal(b1-4)GlcNAc(b1-3)Gal(b1-4)GlcNAc(b1-3)Gal(b1-4)GlcNAc(b1-2)Man(a1-3)[Gal(b1-4)GlcNAc(b1-3)Gal(b1-4)GlcNAc(b1-3)Gal(b1-4)GlcNAc(b1-3)Gal(b1-4)GlcNAc(b1-3)Gal(b1-4)GlcNAc(b1-2)Man(a1-6)]Man(b1-4)GlcNAc(b1-4)GlcNAc
Method in brief: as §1

[10] = target: Gal(b1-4)GlcNAc(b1-3)Gal(b1-4)GlcNAc(b1-3)Gal(b1-4)GlcNAc(b1-3)Gal(b1-4)GlcNAc(b1-3)Gal(b1-4)GlcNAc(b1-2)Man(a1-3)[Gal(b1-4)GlcNAc(b1-3)Gal(b1-4)GlcNAc(b1-3)Gal(b1-4)GlcNAc(b1-3)Gal(b1-4)GlcNAc(b1-3)Gal(b1-4)GlcNAc(b1-2)Man(a1-6)]Man(b1-4)GlcNAc(b1-4)[Fuc(a1-6)]GlcNAc
Method in brief: as §1

[11] = target: Gal(b1-4)GlcNAc(b1-3)Gal(b1-4)GlcNAc(b1-3)Gal(b1-4)GlcNAc(b1-3)Gal(b1-4)GlcNAc(b1-3)Gal(b1-4)GlcNAc(b1-3)Gal(b1-4)GlcNAc(b1-2)Man(a1-3)[Gal(b1-4)GlcNAc(b1-3)Gal(b1-4)GlcNAc(b1-3)Gal(b1-4)GlcNAc(b1-3)Gal(b1-4)GlcNAc(b1-3)Gal(b1-4)GlcNAc(b1-3)Gal(b1-4)GlcNAc(b1-2)Man(a1-6)]Man(b1-4)GlcNAc(b1-4)GlcNAc
Method in brief: as §1

[12] = target: Gal(b1-4)GlcNAc(b1-3)[Gal(b1-4)GlcNAc(b1-6)]Gal(b1-4)GlcNAc
Method in brief: as §1

Gal(b1-4)GlcNAc6P = target: Gal(b1-4)GlcNAc6P
Method in brief: as §1

Gal6P(b1-4)GlcNAc = target: Gal6P(b1-4)GlcNAc
Method in brief: as §1

GalNAc(a1-3)Gal = target: GalNAc(a1-3)Gal
Method in brief: as §1

GalNAc(b1-3)GlcNAc = target: GalNAc(b1-3)GlcNAc
Method in brief: as §1

GalNAc6S(b1-4)GlcNAc = target: GalNAc6S(b1-4)GlcNAc
Method in brief: as §1

GlcA(b1-6)Gal = target: GlcA(b1-6)Gal
Method in brief: as §1

[13] = target: GlcNAc(a1-4)Gal(b1-4)GlcNAc(b1-3)Gal(b1-4)Glc
Method in brief: as §1

[14] = target: GlcNAc(b1-2)Man(a1-3)[GlcNAc(b1-4)][GlcNAc(b1-2)Man(a1-6)]Man(b1-4)GlcNAc(b1-4)[Fuc(a1-6)]GlcNAc
Method in brief: as §1

GlcNAc(b1-3)Gal = target: GlcNAc(b1-3)Gal
Method in brief: as §1

[15] = target: GlcNAc(b1-3)Gal(b1-4)GlcNAc(b1-3)Gal(b1-4)GlcNAc(b1-3)Gal(b1-4)GlcNAc(b1-3)Gal(b1-4)GlcNAc(b1-2)Man(a1-3)[GlcNAc(b1-3)Gal(b1-4)GlcNAc(b1-3)Gal(b1-4)GlcNAc(b1-3)Gal(b1-4)GlcNAc(b1-3)Gal(b1-4)GlcNAc(b1-2)Man(a1-6)]Man(b1-4)GlcNAc(b1-4)[Fuc(a1-6)]GlcNAc
Method in brief: as §1

[16] = target: GlcNAc(b1-3)Gal(b1-4)GlcNAc(b1-3)GalNAc
Method in brief: as §1

[17] = target: Man(a1-3)[Man(a1-6)]Man(a1-6)[Man(a1-3)]Man(b1-4)GlcNAc(b1-4)GlcNAc
Method in brief: as §1

[18] = target: Neu5Ac(a2-3)Gal(b1-3)GlcNAc(b1-3)GalNAc
Method in brief: as §1

[19] = target: Neu5Ac(a2-3)Gal(b1-3)[Fuc(a1-4)]GlcNAc(b1-3)Gal(b1-4)[Fuc(a1-3)]GlcNAc
Method in brief: as §1

[20] = target: Neu5Ac(a2-3)Gal(b1-3)]Neu5Ac(a2-3)Gal(b1-4)]GlcNAc
Method in brief: as §1

B1: PX9961J-bvu-499-24-499 (Bacteroides vulgatus) (protein)
chain: LNTDPSTAVPSDDAIKNIDDAQVALNGIYRLASAHSYYGDNYLYYADCRGEDVQARINKGAGRRVSPYYFFDVTADDNFNITLVWNQPYKVIHQANSLIEKLDAGNAGNARPEEVARIKSEALAMRGLALFDLTRLFGMPYTLDNGASLGVPIEIQTTLEDHAPERNTVAQCYEQVLKDLNDALGGLTKEKHDAYMNYWSVKALLSRVYLYMNDNENALKCAEEVINDNGGIYRLFTHDEYPSVWGKDFNSESLFEFYFTMSEPSGGSGGEGAPMVYADNVKDWNNLILTKAYLDLLNEDPEDVRHVFPHLPENAVADTLPVAAKGQPKYLIKYPGKSGSVTDAVSTVNPQDNDLCILRLSEVYLNAAEAAFKIGNTEKALTYLNAIVTRANPAKSVTSADLSLERILKERRKELVGEGHAFFDYMRNGKSVDRSGGWHLTMPEDARVIAPSDPRVALPIPQTEIDANPNIVQNPR
B1 was tested, and the “glycan array binding signal (z-score)” value [1] was -0.281, the “glycan array binding signal (z-score)” value [2] was -0.674 and the “glycan array binding signal (z-score)” value (Gal(a1-2)Gal) was -0.036. The “glycan array binding signal (z-score)” value [3] was 1.19, the “glycan array binding signal (z-score)” value [4] was 2.95 and the “glycan array binding signal (z-score)” value [5] was 3.12. The “glycan array binding signal (z-score)” value (Gal(a1-4)Gal(b1-4)Glc) was -0.223, the “glycan array binding signal (z-score)” value [6] was 2.45 and the “glycan array binding signal (z-score)” value (Gal(b1-3)GlcNAc6S) was -0.142. For the same binder, the “glycan array binding signal (z-score)” value [7] was 3.83, the “glycan array binding signal (z-score)” value [8] was 0.849 and the “glycan array binding signal (z-score)” value [9] was 4.09. For the same binder, the “glycan array binding signal (z-score)” value [10] was 2.67, the “glycan array binding signal (z-score)” value [11] was 0.326 and the “glycan array binding signal (z-score)” value [12] was -0.048. The “glycan array binding signal (z-score)” value (Gal(b1-4)GlcNAc6P) was 0.028, the “glycan array binding signal (z-score)” value (Gal6P(b1-4)GlcNAc) was -0.613 and the “glycan array binding signal (z-score)” value (GalNAc(a1-3)Gal) was 2.34. The “glycan array binding signal (z-score)” value (GalNAc(b1-3)GlcNAc) was 0.212, the “glycan array binding signal (z-score)” value (GalNAc6S(b1-4)GlcNAc) was 2.75 and the “glycan array binding signal (z-score)” value (GlcA(b1-6)Gal) was 0.034. The “glycan array binding signal (z-score)” value [13] was 0.01, the “glycan array binding signal (z-score)” value [14] was -0.709 and the “glycan array binding signal (z-score)” value (GlcNAc(b1-3)Gal) was -0.109. The “glycan array binding signal (z-score)” value [15] was 2.84, the “glycan array binding signal (z-score)” value [16] was 0.1 and the “glycan array binding signal (z-score)” value [17] was -0.181. The “glycan array binding signal (z-score)” value [18] was 0.006, the “glycan array binding signal (z-score)” value [19] was -0.506 and the “glycan array binding signal (z-score)” value [20] was 0.358.
